Hits are enriched below; roughly 12% of the tested compounds scored in any of these assays.
SARS PLpro yeast – blocks SARS-CoV papain-like protease in a yeast assay. AID 485353. Potency, µM (top dose mostly 32.9 µM), inactives show top-dose activity, positive = growth rescue, most hits filed as activators. S. cerevisiae expressing SARS-CoV PLpro, growth rescue. 0.19% of 330,000 active; calls by dose curve; note: 0% is about no effect; nearly all actives have a fitted effect of over 55% in size
HCV inhibitor – HCV inhibition | Huh7.5.1 HCVcc-Cre infection, luciferase reporter, 44 h | Potency, µM (titrated, usually from 41.8 µM), for the others: at the top dose activity change, negative = inhibition, usual class: inhibitors | 3.4% of 340,000 active; note: % is set by controls: 0 for no effect and ±100 for the full control effect
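Reporter virus HCVcc-Cre (~0.5 moi) infects cells exposed to compound; seeding density 1,000 cells/well with 4 h settling beforehand. Luminescence, 15 sec read, taken 44 h post-infection following a 15 min RT substrate incubation.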
AMA1-RON2 inh – inhibitors of Plasmodium falciparum AMA1-RON2 interaction; AlphaScreen AMA1-biotinylated RON2 peptide binding; Potency, µM (highest dose often 58.2 µM), without a hit: top-dose activity change, negative = inhibition, most hits filed as inhibitors; 0.2% of 360,000 active; AID 720542;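 note: 0% = vehicle wells and -100% = peptide control; nearly all actives have a fitted effect of over 45% in size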
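AMA1 (3D7) with his tag at 25 nM final met compounds first, then biotinylated RON2 peptide at 25 nM; detection used donor plus acceptor beads, 10 µg/mL apiece, read by AlphaScreen after 30 min at room temperature.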
NS1 function inh – influenza NS1 inhibition; Potency, µM (top dose mostly 46.1 µM), for the others: at the highest dose activity, positive = more growth; 0.4% of 270,000 active; calls by dose curve; note: actives are rising curves; nearly all actives have a fitted effect of over 50% in size
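Growth recovery, yeast-based: influenza A NS1 expressed in S. cerevisiae causes slow growth, and suppressors are detected by OD600. The parent strain without NS1 is used as positive control.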
Pf growth 96h – P. falciparum growth inhibition at 96 hour, primary screen for plastid delayed-death inhibitors | Potency, µM (top dose mostly 28.7 µM), for the others: top-dose activity change, negative = inhibition, actives largely listed as inhibitors | 6.9% of 320,000 active | P. falciparum luciferase reporter growth, 96 h; note: % is set by controls: 0 for no effect and ±100 for the full control effect
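P. falciparum expressing integrated firefly luciferase, in erythrocytes at 2% hematocrit, 0.05% parasitemia, incubated with compounds 96 h at 37 C, 5% CO2. Growth inhibition read as loss of luminescence; two-generation exposure targets delayed-death apicoplast inhibitors.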
Pf growth 48h – inhibits P. falciparum growth in the first generation, 48 h | 5.9% of 310,000 active | Potency, µM (doses to about 28.7 µM), without a hit: at the top dose activity change, negative = inhibition, hits mostly inhibitors | AID 504832 | P. falciparum luciferase growth in erythrocytes, 48 h; note: % is set by controls: 0 for no effect and ±100 for the full control effect
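Read-out is firefly luciferase luminescence from an integrated reporter in P. falciparum, so falling signal marks reduced parasite growth. Infected erythrocytes were at 2% hematocrit and 0.1% parasitemia (final) in Albumax-supplemented RPMI 1640.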
An asterisk follows results filed as active; ? = inconclusive; nt = no result shown; ! = not confirmed by another sample; [ ] = remark or other dose. Unless noted, calls come from the whole dose curve; as a rule, active = well fitted curve in the direction sought with a large enough effect; inconclusive = small, poorly fitted or top-dose-only effect, or another doubt; inactive = no such curve, though single readings can be large; an effect the other way counts as inactive or inconclusive. Potency is the fitted concentration of half-maximal effect.

SMILES	SARS PLpro yeast	HCV inhibitor	AMA1-RON2 inh	NS1 function inh	Pf growth 96h	Pf growth 48h
CCCC(=O)Nc1ccc(S(=O)(=O)N2CCC(c3nc4ccccc4[nH]3)CC2)cc1	-5%	?	-7%	nt	5.2µM*	13µM*
CCCOc1ccc(S(=O)(=O)Nc2ccccn2)c2ccccc12	1%	15%	-21%	31%	24%	23%
COc1ccccc1C(NC(=O)CC(C)C)c1c(O)ccc2ccccc12 (stereo not drawn)	5%	-2%	1%	6%	-5%	?
CSCC[C@H](NC(=O)C1CCCC1)c1nc2ccccc2[nH]1	-4%	2%	-1%	-3%	6%	5%
O=C(NCc1nc2ccccc2[nH]1)c1ccc(Cl)c(S(=O)(=O)N2CCCC2)c1	-1%	0%	5%	?	24%	10µM*
Cc1cc(S(=O)(=O)Nc2ccc(C(=O)NCC(c3ccco3)N3CCCCC3)cc2)ccc1F (stereo not drawn)	1%	-5%	-16%	nt	?	?
C=C1CCN(C(C)C(=O)OC)S(=O)(=O)c2ccccc21 (stereo not drawn)	1%	-3%[8.37 µM]	6%	8%	-21%	6%
COc1ccc2c(c1)Sc1ccccc1N2	-3%	?	16µM*	nt	?	-9%
Cc1nn(-c2ccc(Cl)cc2)c2[nH]c(CCl)cc(=O)c12	-49%	-1%	-12%	-93%	-11%	?
COc1ccc([C@]23Cc4ccccc4C(O2)c2c(cc(C)n(Cc4ccccc4)c2=O)O3)cc1	-13%[6.58 µM]	nt	nt	-25%	?	?
COc1ccccc1CN(Cc1nc2ccccc2c(=O)[nH]1)S(=O)(=O)c1ccc(C)cc1	-8%	-18%	51%	1%	nt	5.9µM*
CCCN1Cc2cccc(C(=O)NC(CC(=O)OCC)c3ccc(OCC)c(OC)c3)c2C1=O (stereo not drawn)	5%	?	0%	nt	-21%	?
CC1CCCC2(C1)NC(=S)c1c(sc3c1CCCC3)N2 (stereo not drawn)	-1%	-15%	53%	1%	5.2µM*	nt
CCC(C)[C@H](NC(=O)N1CCCC1)C(=O)O (stereo partly drawn)	-6%	18%	1%	0%	6.6µM*	nt
CCOC(=O)C1CCN(c2nnc(N3CCCC3=O)s2)CC1	5%	-6%	4%	2%	0.83µM*	58%
O=C1c2ccccc2NC(c2cccc(O)c2)N1c1ccccc1 (stereo not drawn)	1%	4%	16%	-3%	16%	6%
O=C(OCC(=O)c1ccccc1Br)c1ccccn1	-6%	13%	?	-11%	8.3µM*	20%
Cn1c(NCc2ccc3occc3c2)nc2cc(-c3cccc(C(F)(F)F)c3)sc2c1=O	nt	nt	15%	nt	nt	nt
COc1ccc(OC)c(S(=O)(=O)Nc2ccc3[nH]c(=O)[nH]c3c2)c1	1%	6%	-3%	-1%	-11%	11%
O=C(Nc1ccc(N2CCN(C(=O)c3ccc(Cl)cc3)CC2)cc1)c1ccc([N+](=O)[O-])o1	-1%	10µM*	-6%	-4%	?	3.3µM*
O=C(NC1CCCCC1)C(c1cccnc1)N(C(=O)CCl)c1ccc(F)cc1 (stereo not drawn)	28%	1.1µM*	9%	12%	-1%	?
CCOC(=O)C1=C(C)N=c2s/c(=C/c3cccc([N+](=O)[O-])c3O)c(=O)n2C1c1ccc(OC)cc1OC (stereo not drawn)	-6%	-24%	-15%	30%	4.7µM*	?
Cc1ccccc1S(=O)(=O)Cc1ccc(C(=O)N2CC(C)CC(C)C2)o1 (stereo not drawn)	-6%	-24%	-7%	-90%	17µM*	nt
Cc1ccc(S(=O)(=O)N(C)C)cc1NC(=S)NC12CC3CC(CC(C3)C1)C2	4%	?	55%	8%	?	?
O=C(Nc1nc(-c2cc(Cl)sc2Cl)cs1)c1ccccc1	-33%	11µM*	23%	-4%	?	nt
CC[C@H](C)Cc1cn([C@@H](CCCCNC(=O)OC(C)(C)C)C(=O)NCCCCCCCCCCC(=O)N2CCN(C(=O)OC(C)(C)C)CC2)nn1	1%	?	15%	nt	1µM*	2.1µM*

Compound activity (PubChem BioAssay)
